Screening data from PubChem BioAssay.
The list is a sample of the results.
aSyn UTR act: Activators working through SNCA 5'UTR binding (MLPCN) | alpha-synuclein 5'UTR reporter, activators screen | activity score, % (tested at 7.5 µM), hits read low | 300,000 compounds, 7.1% hits | AID 1814; in the data active = activity score below about -60%
A number is an active result.

Results for CN1Cc2cc(C(=O)c3cc(Cl)cc(CSc4ncccn4)c3O)cnc2NC1=O ?
aSyn UTR act: inactive

What do the screens show for `COc1ccc(Nc2nc(-c3cccnc3)cs2)c(OC)c1`?
aSyn UTR act: -175

Results for Cc1ccc(C2CC(c3ccccc3)=NN2c2ccccc2)o1 (stereo not drawn) ?
aSyn UTR act: -232

Results for COC(=O)c1c(NC(=O)CCl)sc(C(=O)N2CCOCC2)c1C ?
aSyn UTR act: -83

What do the screens show for `O=C(Nc1ccc(Cl)cc1)c1ccc(OC2CSC2)cc1`?
aSyn UTR act: -90.1

What do the screens show for `CC(=O)c1sc(N/N=C\c2ccc(Br)cc2)nc1C`?
aSyn UTR act: -78.6

Results for Cc1ccc2c3c(cccc13)-c1ccccc1C2=O ?
aSyn UTR act: -111

Results for CC1CCc2c(sc3ncnc(NS(=O)(=O)c4cccs4)c23)C1 (stereo not drawn) ?
aSyn UTR act: -100.8

How did CCOc1ncccc1C(=O)Nc1ccc2nc(C)sc2c1 do in these assays?
aSyn UTR act: -75

Results for C/C(=N\NC(=O)c1cc2ccccc2cc1O)c1ccccn1 ?
aSyn UTR act: inactive

Results for O=C(N/N=C/c1cccc([N+](=O)[O-])c1)c1c[nH]c2ccccc12 ?
aSyn UTR act: -124

What do the screens show for `CCC(=O)Nc1nc2ccccc2n1Cc1ccc(Cl)cc1`?
aSyn UTR act: inactive

Results for COc1cccc(NC(=O)c2ccc3c(c2)CCN3S(C)(=O)=O)c1 ?
aSyn UTR act: -118.3

What do the screens show for `CCCSc1nsc(NC(=O)Nc2ccc(F)cc2F)n1`?
aSyn UTR act: -129

How did Oc1ccc(N=Nc2ccc3c(c2)OCCO3)c2cccnc12 do in these assays?
aSyn UTR act: inactive

Results for Cc1ccc(C)c(NC(=O)c2ccccn2)c1 ?
aSyn UTR act: -72.1

How did CCOc1ccc(N(CC(=O)Nc2ccc(C)c(C)c2)S(C)(=O)=O)cc1 do in these assays?
aSyn UTR act: -171

How did Cc1ccc(-c2nnc(SCC(=O)N3CCCC3)o2)cc1C do in these assays?
aSyn UTR act: -83.0

Results for CC(C)[C@H](NC(=O)c1ccccc1Cl)C(=O)Nc1nc(-c2ccccn2)cs1 ?
aSyn UTR act: inactive

Results for O=C(Nc1ccc2oc(-c3ccncc3)nc2c1)c1ccc([N+](=O)[O-])o1 ?
aSyn UTR act: -118

Results for COCCn1c(C)cc(C(=O)COC(=O)c2ccc([N+](=O)[O-])o2)c1C ?
aSyn UTR act: -90

Results for CC(C)C(=O)Nc1cccc(NC(=S)NC(=O)c2ccc(Cl)cc2)c1 ?
aSyn UTR act: -120

What do the screens show for `O=C1N=c2ccccc2=C1c1sc(Nc2cccc(O)c2)nc1O`?
aSyn UTR act: -90.5

What do the screens show for `O=C1NC(c2ccc(Br)cc2)Nc2sc3c(c21)CCC3` (stereo not drawn)?
aSyn UTR act: -96

What do the screens show for `CCOC(=O)c1cccc(NC(=O)/C=C/c2ccc3c(c2)OCO3)c1`?
aSyn UTR act: inactive

What do the screens show for `O=C(Nc1ccc2oc(-c3cccnc3)nc2c1)c1ccco1`?
aSyn UTR act: -135

How did Cc1ccc(C)c(/C=N/Nc2nc3ccccc3c(=O)n2O)c1 do in these assays?
aSyn UTR act: -85

Results for CCn1c(Cn2nnc(-c3ccccc3)n2)nnc1SCC(=O)Nc1ccc(C(C)=O)cc1 ?
aSyn UTR act: -92

Results for O=C(c1cc2c(s1)-c1ccccc1OC2)N1CCc2ccccc2C1 ?
aSyn UTR act: -89.0

What do the screens show for `Cc1cc(NC(=O)CSc2cn(CCNC(=O)c3ccc(Cl)cc3)c3ccccc23)no1`?
aSyn UTR act: -90

How did Cc1ccc(/C=N/N2C(=O)c3ccccc3NC2c2ccc(C)cc2)cc1 (stereo not drawn) do in these assays?
aSyn UTR act: -84

Results for CC1(C)CN(c2ccc(N3CC(C)(C)C3=O)cc2)C1=O ?
aSyn UTR act: -69.8

How did CC(C)(C)c1ccc(NC(=O)CSc2nnc(-c3n[nH]c4ccccc34)o2)cc1 do in these assays?
aSyn UTR act: -129

How did O=C(Nc1ccc(O)cc1)c1cc2n(n1)C(C(F)(F)F)CC(c1ccco1)N2 (stereo not drawn) do in these assays?
aSyn UTR act: -66

Results for CC(C)(C)c1ccc(OCC(=O)N/N=C/c2cc(Br)ccc2OC(=O)c2ccco2)cc1 ?
aSyn UTR act: inactive

What do the screens show for `c1cnc(SCCCOc2ccc3ccccc3c2)nc1`?
aSyn UTR act: -67.9

What do the screens show for `Fc1cccc2sc(Nc3nnc(-c4ccccc4)o3)nc12`?
aSyn UTR act: -89.5

How did COC(=O)c1c(C)[nH]c(C(=O)/C=C/c2ccccc2)c1C do in these assays?
aSyn UTR act: -107.3

How did COc1ccccc1Nc1nc(N)nc(-c2cc3ccccc3o2)n1 do in these assays?
aSyn UTR act: -62.1

How did Clc1ccc(OCc2nc3ccccc3[nH]2)cc1 do in these assays?
aSyn UTR act: -139

What do the screens show for `CCOC(=O)c1c(C)oc2c1c1c(c3ccccc32)OCN(CCCC(=O)O)C1`?
aSyn UTR act: -108

Results for O=C(CNS(=O)(=O)c1cccs1)N1CCc2ccccc2C1 ?
aSyn UTR act: -72

What do the screens show for `O=C(Nc1ccc(N2CCOCC2)c(F)c1)c1cccs1`?
aSyn UTR act: -123

How did O=C(NNC(=O)c1cc2ccccc2cc1O)c1cccs1 do in these assays?
aSyn UTR act: -193

Results for CSc1nnc2c(n1)c(C)nn2-c1cccc(C)c1 ?
aSyn UTR act: -172

Results for O=C1/C(=C/c2ccc(F)cc2)CCC1C1CCCC1 (stereo not drawn) ?
aSyn UTR act: -133

What do the screens show for `Cc1cccc(C(=O)N2CCc3cc(-c4nc(NC(=O)CN5CCCC5)sc4C)ccc32)c1`?
aSyn UTR act: -71

What do the screens show for `CCc1nc2c(c(=O)c3ccccc3n2C)c(=O)n1CCc1ccc(OC)cc1`?
aSyn UTR act: inactive

What do the screens show for `COc1ccc2c(c1)c(C(=O)N/N=C/c1ccc(Br)cc1)c(C)n2C`?
aSyn UTR act: -116

How did COc1cccc(NC(=O)c2ncc(Cl)c(Cl)c2Cl)c1 do in these assays?
aSyn UTR act: -223.8

What do the screens show for `COc1cccc(/C=N/NC(=O)c2cc(-c3cccn3C)n[nH]2)c1O`?
aSyn UTR act: inactive

How did O=C(NC(=S)Nc1ccc(N2CCOCC2)cc1)c1cccs1 do in these assays?
aSyn UTR act: -126

Results for Cc1ccc2nc(-c3ccc(NC(=O)CCS(=O)(=O)c4ccccc4)cc3)sc2c1 ?
aSyn UTR act: inactive

How did Cc1cc(C)cc(C(=O)Nc2nc3ccccc3[nH]2)c1 do in these assays?
aSyn UTR act: -139

Results for COc1ccc(-c2nnc(SC(C)C(=O)Nc3ccc4c(c3)OCCO4)o2)cc1 (stereo not drawn) ?
aSyn UTR act: -101

Results for Cc1ccc2oc(-c3ccc(NC(=O)c4cccnc4)cc3)nc2c1 ?
aSyn UTR act: -162

What do the screens show for `Cc1ccc([N+](=O)[O-])cc1N/C=C/C(=O)c1ccco1`?
aSyn UTR act: -138

How did CCOC(=O)N1CCN(C(=O)CSc2nnc(-c3ccc(C(C)(C)C)cc3)o2)CC1 do in these assays?
aSyn UTR act: -72.8

How did Cc1nnnn1/C(=C\c1ccccc1)C(=O)OCC(=O)Nc1ccc(Cl)cc1F do in these assays?
aSyn UTR act: -70.5

Results for CC(/C=C/c1ccco1)=N/NC(=O)OC(C)(C)C ?
aSyn UTR act: -129

Results for O=C(NC1=NCCS1)c1ccc(-c2ccc(Cl)cc2)o1 ?
aSyn UTR act: -191.3

Results for O=C(Nc1ccc(CN2CCOCC2)cc1)c1cccs1 ?
aSyn UTR act: -145.2

Results for CC(C)c1ccc(/C=N/NC(=O)c2c(Cl)cnn2C)cc1 ?
aSyn UTR act: -141.7

Results for N#Cc1nc(-c2ccc(F)cc2)oc1NCCCn1ccnc1 ?
aSyn UTR act: -90

Results for O=C(Nc1nccs1)c1ccccn1 ?
aSyn UTR act: -123
